# Measured values: the supplement of paper PMC10338343
# ± gives the standard deviation.
# Columns and labels:
# [1] = tested on: MILI (PIWIL2) piRISC loaded with L1MC piRNA (26 nt); assay: pre-steady-state target cleavage rate (min^-1); guide: L1MC piRNA 5'p-UAACUAAAUACUAUGCAAGCUGUAGG; higher = faster piRNA-guided slicing of the target
# Summary of the method: (§1)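 Sequencing of uncleaved targets, normalised to depth and to weakly complementary targets, was the readout of this Cleave-'n-Seq assay. A transcribed, DNA-blocked target RNA library (0.1 nM) was mixed with 1 nM active affinity-purified piRISC carrying one synthetic guide, with or without 500 nM GTSF1 partner protein, in HEPES–potassium acetate buffer at 33 °C for 0–8 or 0–960 min. Three trials were pooled, k3 was capped at 0.0001 min^-1, and a burst-and-steady-state fit gave the pre-steady-state cleavage rate.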
# [2] = tested on: EfPiwi piRISC loaded with L1MC piRNA (26 nt); assay: pre-steady-state target cleavage rate (min^-1); auxiliary factor: 500 nM Ephydatia muelleri Gtsf1; guide: L1MC piRNA 5'p-UAACUAAAUACUAUGCAAGCUGUAGG; MIWI and MILI are mouse PIWI proteins and EfPiwi is from a freshwater sponge; tags in brackets are library labels; higher = faster piRNA-guided slicing of the target
# Summary of the method: as §1
# [3] = auxiliary factor: 500 nM mouse GTSF1
Sequence,"pre-steady-state target cleavage rate [1, 3]",pre-steady-state target cleavage rate [2],pre-steady-state target cleavage rate ([1]; auxiliary factor: none (no GTSF1))
UCCUCCUACAGCUUGCAUAGUAAAUACAAA,0.0608 ± 0.018,0.00363 ± 0.003,
UCCUGGAUCAGCUUGCAUAGUAUUAAGUAA,0.178 ± 0.03,0.00602 ± 0.0026,
UCCUGCUACAGCUUGCAUAGUAUUAAGAUA,0.019 ± 0.0078,0.00501 ± 0.0016,
UCCUGGAUGAGCAUGCAUAGUAUUUAGAAA,0.121 ± 0.025,0.00289 ± 0.0024,
UCCUGGAAGAGCUUGCAUAGUAUUUAGAAA,0.109 ± 0.025,0.00533 ± 0.002,
UCCUGGUUCAGCUUCCAUAGUAUUUAGUUA,0.0301 ± 0.012,0.00303 ± 0.0021,
UCCUGGAACAGCUUGCAUAGUAUAUUGUUA,0.153 ± 0.029,0.00533 ± 0.0022,
UCCUGGAACAGCAUGCAUAGUAUUUAGAUA,0.188 ± 0.022,0.00441 ± 0.0022,
UCCUGGUACUGCUUGCAUAGUAUUUUCAAA,0.0112 ± 0.0064,0.00285 ± 0.0022,
UCCUGGAUCUCCUUGCAUAGUAUUUAGAAA,0.192 ± 0.031,0.00628 ± 0.0051,
UCCUGGAACAGCUUGCAUAGUAUAUAGUAA,0.124 ± 0.022,0.00251 ± 0.0017,
UCCUCCUACACGAUGCAUAGUAUUUAGAAA,0.102 ± 0.021,0.00369 ± 0.0021,
UCCUGGUUCAGCUUGCAUAGUAUUUAGAUA,0.106 ± 0.022,0.00378 ± 0.002,
UCCUGGUACAGCUUGCUAUAGUAUUUAGUUA,0.0224 ± 0.009,0.00339 ± 0.0031,
UCCUGGAUCAGCUUGCAUAGUAUUUUGAAA,0.108 ± 0.027,0.00318 ± 0.0016,
UCCUCCUACAGCUUGCAUAGUAUUAUCAAA,0.0973 ± 0.021,0.00273 ± 0.0027,
UCCUGGAUCAGCUUGCAUAGUAUUAAGAUA,0.0716 ± 0.025,0.006 ± 0.0032,
UCCUGGAUGUCGAACGUAUCUAUUUAUGUUA,,< 0.0001,< 0.0001
UCCUGGAUGUGCUUGUCAUAGUAUUUAGUUA,0.0294 ± 0.0075,0.00492 ± 0.0031,
UCCUCCUACAGCUUGCAUAGUAUAUAGAAA,0.105 ± 0.028,0.00329 ± 0.0015,
